High-throughput results as filed in PubChem.
The list is not random: actives were taken first. Their share in the collection is about 3.7%.
tim23-1 inh = tim23-1 yeast growth inhibition. S. cerevisiae tim23-1 growth, BacTiter-Glo luminescence, 24 h. inhibition, % at 20 µM. 1.3% of 330,000 active. AID 463212;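 active means growth inhibition of the mutant yeast at or above 50%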;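 further: temperature-sensitive mutant grown at 25 °C; plate controls were DMSO-treated mutant yeast for no effect and medium wells lacking yeast for full effect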
PfHsp90 yeast 2 = growth inhibition of yeast expressing Plasmodium Hsp90. S. cerevisiae expressing PfHsp90, BacTiter-Glo ATP, 48 h; yeast lacking PDR1 and PDR3 efflux regulators. inhibition, % at 9.4 µM. 0.32% of 310,000 active. AID 504621;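 active means every replicate shows inhibition above about 80%, whatever the replicate mean, limit read from the data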;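 further: 0% = DMSO neutral controls and 100% = 20 µM radicicol positive controls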
V-ATPase pH = yeast V-ATPase proton transport regulation by pHLuorin. S. cerevisiae, pHLuorin cytosolic pH fluorescence. response, % at 10 µM. 0.37% of 350,000 active. AID 504577; in the data active means response mostly above about 7.3%, no sharp cut-off; inactive means mostly below about 5.4%; further: actives read high
TIM10 inh = growth inhibitors of TIM10 yeast strain; S. cerevisiae TIM10 strain growth, BacTiter-Glo luminescence, 24 h; inhibition, % at 10 µM; 1.4% of 330,000 active;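 active means inhibition of 40% or more at the single tested concentration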;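 further: wild-type TIM10 isogenic control strain grown at permissive 25 °C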
tim10-1 inh = growth inhibitors of tim10-1 mutant yeast; S. cerevisiae tim10-1 ts strain growth, BacTiter-Glo, 24 h; inhibition, % at 20 µM; 2.2% of 330,000 active; AID 463190;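 active means inhibition of at least 40%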;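 further: mutant grown at 25 °C; 0% = DMSO wells with yeast and 100% = wells holding no yeast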
tim10-1 confirm = tim10-1 yeast growth inhibition, confirmed; shares compounds with tim10-1 inh; S. cerevisiae tim10-1 ts strain growth, BacTiter-Glo, 24 h; inhibition, % at 20 µM; 56% of 7,400 active; AID 463213;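 active means inhibition of yeast growth at or above a set limit in either of two repeat tests at 20 µM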;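 further: tim10-1 mutant grown at permissive 25 °C to find synthetic lethal compounds; 0% = DMSO yeast wells and 100% = medium wells without yeast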
tim10 confirm = TIM10 yeast growth inhibition, confirmed | shares compounds with TIM10 inh | S. cerevisiae tim10 strain growth, BacTiter-Glo luminescence, 24 h | inhibition, % at 10 µM | 63% of 4,600 active | AID 463215;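 active means inhibition of yeast growth at or above a set limit in either of two replicates at 10 µM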;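 further: this counterscreen used the strain with wild-type TIM10; 0% = yeast with DMSO and 100% = medium wells lacking yeast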
tim23-1 conf = tim23-1 yeast growth inhibition, confirmed; shares compounds with tim23-1 inh; S. cerevisiae tim23-1 growth, BacTiter-Glo luminescence, 24 h; inhibition, % at 20 µM; 83% of 4,400 active; AID 463218;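 active means inhibition above about 39% in either of two replicate wells at 20 µM, limit read from the data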;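 further: temperature-sensitive tim23-1 mutant grown at 25 °C; 0% = DMSO wells with yeast and 100% = medium wells without yeast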
* marks the source's active call; other numbers are inactive results; . = no result shown.

SMILES | tim23-1 inh | PfHsp90 yeast 2 | V-ATPase pH | TIM10 inh | tim10-1 inh | tim10-1 confirm | tim10 confirm | tim23-1 conf
COc1ccc(OC)c(C2C(C#N)=C(N)Oc3c2c(C)nn3-c2cccc(Cl)c2)c1 (configuration not stated) | 51* | . | -2 | 44* | 46* | 29 | 15 | 50*
COc1ccc(-c2oc3cccnc3c2C#CC2(O)CCCCC2)cc1 | 58* | . | 0 | 41* | 48* | 11 | 26 | 48*
O=C(/C=C/c1ccccc1)/C=C/c1ccccc1 | 59* | 16 | 1 | 53* | 48* | 49* | -29 | 67*
O=C1/C(=C\c2ccccc2)CN(C(=O)CCN2CCCCC2)C/C1=C/c1ccccc1 | . | 10 | 0 | . | . | . | . | .
Cc1c(CCOC(=O)CC23CC4CC(CC(C)(C4)C2)C3)sc[n+]1CC(=O)c1ccccc1 | 11 | 7 | -1 | 11 | 3 | . | . | .
CCNc1ccc2noc3c2c1C(=O)c1ccccc1-3 | 60* | -8 | 3 | 29 | 56* | 44* | . | 49*
O=C(NC(=S)Nc1ccccc1Cl)C1CC1 | 36 | . | -4 | 24 | 30 | . | . | .
COc1cc(C(C[N+](=O)[O-])c2c(-c3ccccc3)cc3ccccn23)cc(OC)c1OC (configuration not stated) | 54* | -2 | -1 | 34 | 41* | 33* | . | 69*
O=C(NC(=S)Nc1ccccc1Br)C1CCC1 | 58* | 3 | 0 | 38 | 40* | 25 | . | 40*
Cc1ccc(C(=O)ONc2ccc(N=O)cc2)cc1 | 71* | . | -1 | 39 | 58* | 49* | . | 63*
Cc1cc(C)c(NC(=O)CSCc2c(C)noc2C)c(Cl)c1 | 4 | -2 | -1 | -4 | 11 | . | . | .
O=C(NO)c1ccc(C(=O)N(C2CCCCC2)C2CCCCC2)cc1 | 64* | . | 4 | 51* | 53* | 41* | 39* | 71*
CCOC(=O)C1=C(N)OC2=C(C(=O)CC(C)(C)C2)C1C1CCCCC1 (configuration not stated) | 56* | 37 | 0 | 28 | 45* | 34* | . | 46*
Cc1c(C(=O)NN)[nH]c2ccc([N+](=O)[O-])cc12 | 8 | . | -2 | 4 | 24 | . | . | .
CNC(C)C#Cc1ccc2c(=O)c3ccccc3oc2c1 (configuration not stated) | 58* | -5 | 0 | 26 | 54* | 42* | . | 53*
CC(C)Cn1c2c(c(O)c(C(=O)Nc3ncccc3O)c1=O)CCCC2 | 55* | -14 | -3 | 50* | 40* | 43* | 57* | 61*
N/C(=C\C(=O)c1cc(Cl)ccc1O)C(Cl)(Cl)Cl | 73* | -22 | 0 | 42* | 40* | 48* | 31 | 37
Fc1cccc(-n2cc(-c3ccccc3)c3c(=S)nc[nH]c32)c1 | 55* | -98 | -1 | 36 | 40* | 32* | . | 48*
Cc1ccc(-c2nc3ncccc3o2)cc1NC(=O)c1ccc([N+](=O)[O-])o1 | 84* | -31 | -1 | 83* | 74* | 82* | 85* | 6
COc1ccc(/C(N)=N/OC(=O)c2cc(-c3ccccc3)nc3ccccc23)cc1 | 79* | 2 | -2 | 82* | 67* | 63* | 75* | 76*
CCN(CC)CCCn1c2c(c(SCC(=O)Nc3nccs3)nc1=O)CCC2 | -5 | . | -7 | -8 | -10 | . | . | .
Nc1ccc(C23CC4CC(CC(O)(C4)C2)C3)cc1 | 17 | 13 | -2 | 4 | 15 | . | . | .
C=C(C(=O)c1ccccc1)C(C)CC(=O)c1ccccc1 (configuration not stated) | 55* | 16 | 0 | 49* | 44* | 60* | 56* | 48*
Cc1cc(C)c(S(=O)(=O)c2ccccc2C(C)C)c(=O)[nH]1 | . | 19 | 1 | . | . | . | . | .
Cc1ccc(C)c(N2CCN(C(=O)CCC(=O)Nc3nnc(CC(C)C)s3)CC2)c1 | -4 | -18 | -3 | 6 | 9 | . | . | .
SMILES | tim23-1 inh | PfHsp90 yeast 2 | V-ATPase pH | TIM10 inh | tim10-1 inh | tim10-1 confirm | tim10 confirm | tim23-1 conf
NC(=O)CCn1cnc2ccccc21 | 15 | -6 | -3 | 12 | 9 | . | . | .
COc1ccccc1NC(=O)c1c(N=Cc2ccccc2O)cnn1C | 22 | . | . | 13 | 23 | . | . | .
CCn1nnc(NC(=O)c2ccco2)n1 | -4 | 11 | 0 | 6 | -1 | . | . | .
CN1C(C(=O)Nc2ccc(OC(F)(F)F)cc2)=CC(c2ccc3c(c2)OCO3)=NS1(=O)=O | 2 | 3 | 1 | 1 | 15 | . | . | .
NC(=O)c1ccccc1NC(=S)NC(=O)CCc1ccccc1 | 13 | -27 | 0 | 7 | 11 | . | . | .
Cc1ccccc1S(=O)(=O)Cc1ccc(C(=O)NCCCN2CCCC(C)C2)o1 (configuration not stated) | 22 | 36 | 3 | 21 | 23 | . | . | .
CCN1c2ccccc2NC2C1C(C(C)=O)C(=O)N2c1ccc(Cl)cc1 (configuration not stated) | 69* | -5 | 0 | 52* | 62* | 53* | 39* | 50*
Cc1cccc(OCc2nnc(SCC(=O)NCc3ccc4c(c3)OCO4)o2)c1 | . | . | -4 | . | . | . | . | .
Cc1ccc(-c2cc3nc(C)cc(NCc4ccco4)n3n2)cc1 | 58* | 3 | -5 | 29 | 41* | 38* | . | 55*
COc1cccc2cc(-c3ccnc(N)n3)oc12 | -1 | 11 | -3 | 17 | 3 | . | . | .
COc1ccc(Cl)cc1NC(=O)CN(C)C(=O)CCSc1ccc(C)cc1 | 33 | -10 | 1 | 0 | -7 | . | . | .
COc1ccccc1C(=O)O/N=C(\N)c1ccc(Cl)cc1 | 64* | 7 | 2 | 36 | 50* | 45* | . | 54*
COc1ccc(/C=C2\SC(N3CCCCC3)=NC2=O)cc1OC | 19 | 6 | -6 | 28 | 19 | . | . | .
COc1ccc(C(=O)O/N=C(\N)c2cccc(C)c2)cc1OC | 53* | 4 | 5 | 46* | 51* | 52* | 54* | 71*
Cc1nc(SCc2nc3ccc(Br)cc3[nH]2)c2oc3ccccc3c2n1 | 44 | 8 | 0 | -1 | 20 | . | . | .
O/N=C/c1cn(-c2ccccc2)nc1-c1ccc2c(c1)OCCO2 | -34 | -16 | 6 | 40 | 16 | . | -3 | .
Cn1c(N)c(C(=O)c2ccc(Cl)cc2)c(=O)n(C)c1=O | 8 | -2 | 3 | -11 | 0 | . | . | .
Cc1ccc(C)c(Sc2ccc(NC(=O)CCl)cc2)c1 | 74* | . | . | 51* | 57* | 55* | 36* | 49*
CCOC(=O)Cc1csc(NC(=O)c2ccc(Br)o2)n1 | 15 | 8 | 3 | -9 | -10 | . | . | .
